Most compounds without a hit are left out; they make up all but 2.3% or so of the library.
MEKK2 mut-MEK5 = signal of MEK5 binding to mutant human MEKK2 PB1 domain; bead flow cytometry, Alexa488-MEK5 binding to MEKK2 mutant; percent response, % at 10 µM; 290,000 compounds, 0.35% hits; in the data active = percent response above about 24%, passing the limit was not always enough
MEKK3 PB1 HTS = modulators (inhibitors or enhancers) of MEK5 binding to human MEKK3 PB1 domain | 290,000 compounds, 1.4% hits | binding response (% of control), % at 10 µM | Q99759 | bead-based flow cytometry, Alexa488-MEK5 binding to MEKK3; actives lie on both sides; 0 = blocked by unlabeled MEK5, 100 = vehicle | AID 1529;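 active = binding response more than 3 SD above or below the average of its plate-row segment, actives on both sides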;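 also: Alexa488 bead fluorescence after subtracting the streptavidin-only scavenger bead signal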
Target sequence (Q99759 whole entry, looked up, the tested form may be a part): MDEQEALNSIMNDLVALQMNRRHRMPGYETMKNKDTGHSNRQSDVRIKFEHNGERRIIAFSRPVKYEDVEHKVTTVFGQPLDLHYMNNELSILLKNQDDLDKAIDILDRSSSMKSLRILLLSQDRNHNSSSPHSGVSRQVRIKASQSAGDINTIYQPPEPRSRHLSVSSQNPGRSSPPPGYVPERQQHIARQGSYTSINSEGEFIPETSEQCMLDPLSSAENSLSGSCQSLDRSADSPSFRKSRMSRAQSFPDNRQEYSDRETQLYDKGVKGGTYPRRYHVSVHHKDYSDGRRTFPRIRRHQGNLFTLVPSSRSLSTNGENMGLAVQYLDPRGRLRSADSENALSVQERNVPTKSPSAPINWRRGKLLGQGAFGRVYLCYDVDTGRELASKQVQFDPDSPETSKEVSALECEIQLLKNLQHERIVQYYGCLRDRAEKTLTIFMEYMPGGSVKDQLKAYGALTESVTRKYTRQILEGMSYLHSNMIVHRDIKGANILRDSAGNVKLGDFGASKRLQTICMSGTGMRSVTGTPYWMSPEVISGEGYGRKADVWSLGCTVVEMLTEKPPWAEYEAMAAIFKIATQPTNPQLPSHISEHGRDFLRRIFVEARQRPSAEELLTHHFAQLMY
UBC13 polyUb = inhibitors of human UBC13 polyubiquitin chain formation; AID 485273; TR-FRET; P61088; inhibition, % at 20 µM; 330,000 compounds, 0.47% hits; in the data active = inhibition above about 45%, passing the limit was not always enough
MEKK2 WT-MEK5 = raises or lowers MEK5 binding to wildtype human MEKK2 PB1 domain; binding response (% of control), % at 10 µM; 290,000 compounds, 1.1% hits; Q9Y2U5; bead flow cytometry, Alexa488-MEK5 binding to MEKK2 WT; actives lie on both sides; in the data active = binding response below about 67% or above about 130%
MEKK2wt confirm = raises or lowers MEK5 binding to wildtype human MEKK2, retest; shares compounds with MEKK3 PB1 HTS; bead flow cytometry, Alexa488-MEK5 binding to MEKK2 WT; actives lie on both sides; binding response (% of control), % at 10 µM; 5,900 compounds, 2.4% hits; AID 1892; in the data active = binding response below about 16% or above about 210%; inactive = in between
MEKK2mut-MEK5 = signal of MEK5 binding to mutant human MEKK2, retest. shares compounds with MEKK3 PB1 HTS. bead flow cytometry, Alexa488-MEK5 binding to MEKK2 mutant. percent response, % at 10 µM. 5,900 compounds, 2% hits; in the data active = percent response mostly above about 71%, no sharp cut-off; inactive = mostly below about 38%;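 also: higher means compound restores mutant binding toward wildtype level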
MEKK3 confirm = MEKK3-MEK5 PB1 inhibition, single concentration confirmation | shares compounds with MEKK3 PB1 HTS | bead flow cytometry, Alexa488-MEK5 binding to MEKK3; active compounds read low | binding response (% of control), % at 10 µM | 5,900 compounds, 1.8% hits | AID 1894;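 active = binding response below 72% of control, or above a set upper limit, though filed actives all read lower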;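 also: 100% = DMSO only wells and 0% = binding blocked by excess unlabeled MEK5; lower values mean stronger disruption of MEK5 binding to MEKK3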
Active calls of the source: *; / = no result shown; [ ] = remark or other dose.

SMILES	MEKK2 mut-MEK5	MEKK3 PB1 HTS	UBC13 polyUb	MEKK2 WT-MEK5	MEKK2wt confirm	MEKK2mut-MEK5	MEKK3 confirm
Cc1cc(C2=NNC(=NCCc3ccccc3)SC2)c(C)n1-c1c(C)n(C)n(-c2ccccc2)c1=O	-11	50*[inhibitor]	2	50	94	-5	93
CC(C)=CCc1c(O)cc(O)c2c(=O)c3c(CC=C(C)C)c(O)ccc3oc12	8	104	-21	137*	107	3	98
CCOc1ccc2nc(N(CCN(C)C)C(=O)c3ccc4c(c3)CCCC4)sc2c1	25*	107	3	152*	147	23	103
Cc1csc2c(=O)sc(NC(=O)c3ccc(F)cc3)nc12	4	107	6	105	/	/	/
COc1ccc(OC)c(NC(=O)C2CC(=O)N(Cc3ccco3)C2)c1 (configuration not stated)	/	/	0	/	/	/	/
CNC(=O)N(O)C1N(NC(=O)Nc2cccc3ccccc23)C(=S)SC1(C)C (configuration not stated)	1	132*	-4	105	101	3	100
CCCCn1c(N)c(N(CC(C)C)C(=O)c2ccc([N+](=O)[O-])o2)c(=O)[nH]c1=O	/	/	-24	/	/	/	/
Cc1nc2ccccc2n1S(=O)(=O)N(C)C	10	141*	5	125	102	1	101
C#CCOCCOCCOCCNc1nc(N2CCN(C(=O)[C@H](Cc3cc4ccccc4[nH]3)n3cc([C@@H](N)C(C)CC)nn3)CC2)nc(N2CCN(C(=O)[C@H](Cc3cc4ccccc4[nH]3)n3cc([C@@H](N)CC(C)C)nn3)CC2)n1 (some centres not stated)	13	99	61*	205*	249*	76*	109
CC1CCN(CCOCCOc2ccc(Cl)cc2Br)CC1	21	106	15	147*	158	28	110
O=C(C[n+]1ccccc1)Nc1c(Cl)cc(Cl)cc1Cl	-14	86	-6	86	/	/	/
COc1cc(C(=O)NCc2ccc(C)cc2)ccc1OCc1c(C)noc1C	9	106	0	106	/	/	/
CCOc1cc(C2C(C#N)=C(N)OC(C)=C2C(C)=O)cc(Br)c1O (configuration not stated)	-2	99	-1	99	/	/	/
CCOc1cc(C2C(C#N)=C(N)OC(C)=C2C(C)=O)c(Br)c(Br)c1OC(C)C (configuration not stated)	0	68*[inhibitor]	-10	94	96	-4	100
CC(C(=O)Nc1ccc(O)cc1C(=O)O)N1C(=O)/C(=C\c2cccs2)SC1=S (configuration not stated)	3	105	-14	103	/	/	/
CCN(CC)CCNc1nc(SC)nc2sc3c(c12)CCN(C)C3	16	107	13	117	/	/	/
CC(=O)Nc1ccc(NC(=O)CC(NC(=O)c2ccccc2)c2ccccc2)cc1 (configuration not stated)	-6	101	-4	99	/	/	/
Cc1ccc(NC(=O)CCC(=O)OCC(=O)c2ccc(Oc3ccc([N+](=O)[O-])cc3)cc2)cc1	0	144*	-34	108	101	1	104
COc1ccccc1CNC(=O)CN(c1cccc([N+](=O)[O-])c1)S(C)(=O)=O	-22	1.0*[inhibitor]	4	-2.0*[inhibitor]	96	-11	97
CCC(O)(CC)C(=O)N/N=C/c1cc(Br)cc(Br)c1O	23	134*	3	127	104	3	103
COc1ccc(OC)c(NC(=O)c2cc(-c3cc(Cl)ccc3O)n[nH]2)c1	8	145*	-10	130	93	-3	98
COc1ccccc1OCCNc1cc(N2CCCCC2)ccc1[N+](=O)[O-]	-2	106	-13	104	/	/	/
COc1cc(C2NC(=S)NC3=C2CCc2ccccc23)cc(OC)c1OC (configuration not stated)	0	142*	7	109	98	1	104
CCOC(=O)c1cc(CC)sc1NC(=O)c1cc(OC)c(OC)c(OC)c1	15	119	42	141*	105	-7	100
CCc1ccc2c(c1)C(=O)c1ccccc1C2=O	-1	106	36	102	/	/	/

From PubChem
